# Source: PubChem BioAssay (NCI)
# Where “and” joins values, the source holds several entries; their conditions need not be identical. Equal entries are not always repeated. About 79,000 compounds went through this panel and 15% of them were active in at least one assay; those are over-represented in the sample as a whole. More than one record can exist for a structure, and the calls need not agree. Calls of active or inactive are those of the source. No stated cut-off is given here; in the data, active means growth inhibition above about 70%; inactive means the rest.
# Assays:
# [1] = NCI Yeast Anticancer Drug Screen. Data for the rad50 strain (AID 155);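 further: 0% = growth of vehicle-only cultures of the same strain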; conditions: S. cerevisiae rad50 strain growth inhibition; at 50.0 µM; stronger effect = higher value
# Outline: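 Readout: growth inhibition relative to vehicle-treated cultures. Compound exposure was carried out in a genetically defined yeast strain deficient in DNA damage repair.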
# [2] = NCI Yeast Anticancer Drug Screen. Data for the mec2-1 strain (AID 157); conditions: S. cerevisiae mec2-1 strain, at 50.0 µM, stronger effect = higher value
# Outline: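 Using mec2-1 yeast: add compound, measure growth, express inhibition versus vehicle-treated cultures.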
# [3] = NCI Yeast Anticancer Drug Screen. Data for the sgs1 mgt1 strain (AID 161);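 further: 0% = growth of cultures given vehicle only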; conditions: S. cerevisiae sgs1 mgt1 strain, at 50.0 µM, stronger effect = higher value
# Outline: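 Growth of a repair-deficient yeast mutant was monitored after compound treatment and expressed as inhibition relative to vehicle-treated cultures.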
# [4] = NCI Yeast Anticancer Drug Screen. Data for the cln2 rad14 strain (AID 165);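 further: 0% = growth equal to vehicle treated cultures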; conditions: S. cerevisiae cln2 rad14 strain, at 50.0 µM, stronger effect = higher value
# Outline: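 Yeast strain cln2 rad14, bearing defects in cell cycle control and DNA repair, serves as the test system; values reflect growth inhibition compared with vehicle.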
# [5] = NCI Yeast Anticancer Drug Screen. Data for the bub3 strain (AID 167); conditions: S. cerevisiae bub3 mutant strain, at 50.0 µM, stronger effect = higher value
# Outline: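 Readout: yeast growth inhibition, expressed relative to vehicle-only wells. The test organism is a mutant strain from a panel with lesions in DNA repair or checkpoint genes.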
# [6] = NCI Yeast Anticancer Drug Screen. Data for the mlh1 rad18 strain (AID 175); conditions: S. cerevisiae mlh1 rad18 strain growth inhibition; at 50.0 µM; stronger effect = higher value
# Outline: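 Steps: expose repair-defective yeast to compound; measure growth; express inhibition against vehicle-treated controls.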
SMILES,growth inhibition [1],growth inhibition [2],growth inhibition [3],growth inhibition [4],growth inhibition [5],growth inhibition [6]
CC(C)NCC(=O)c1ccc(O)c(O)c1,4.9% (inactive) and -5.1% (inactive),-19.3% (inactive) and 4.45% (inactive),-21.8% (inactive),-7.25% (inactive),-26.1% (inactive),7.7% (inactive) and -10.9% (inactive)
CC1([N+](=O)[O-])COP(=O)(NCC2CCCO2)OC1 (stereo not given),4.8% (inactive),-23.9% (inactive),-2.9% (inactive),-4.1% (inactive),0.35% (inactive),3.95% (inactive)
CNc1cc(Cl)c(C#N)c(Cl)c1,-2.6% (inactive),-2.7% (inactive),-0.7% (inactive),-39.2% (inactive),-24.6% (inactive),9.25% (inactive)
Cc1cccc[c]1[Sb](=[O])([OH])[OH],6.6% (inactive),-10.2% (inactive),-15.9% (inactive),-7.35% (inactive),-17.2% (inactive),-2.7% (inactive)
CCC1(CC(C)O)C(=O)NC(=O)NC1=O (stereo not given),6.9% (inactive),-2.45% (inactive),-20% (inactive),-37.7% (inactive),-0.65% (inactive),-23.1% (inactive)
CC[n+]1c(C)n(-c2ccccc2)c(=O)c2ccccc21,-0.3% (inactive),-6.85% (inactive),4.75% (inactive),18.2% (inactive),-10.9% (inactive),6.25% (inactive)
Cc1ccc(NC(=O)C(=O)C2C(=O)NC(=O)NC2=O)cc1C,-4.9% (inactive),-14.3% (inactive),-34.6% (inactive),3.85% (inactive),-19.9% (inactive),-23.2% (inactive)
CC(C)OC(=S)S.[Cu+2],-7% (inactive),-6.7% (inactive),-2.4% (inactive),-31.6% (inactive),-15.2% (inactive),2.4% (inactive)
O=C(CC(=O)C(F)(F)C(F)(F)C(F)(F)F)c1ccco1.[Fe],25.3% (inactive),24.7% (inactive),23.6% (inactive),13.6% (inactive),15.7% (inactive),17.9% (inactive)
NC(CSC(c1ccccc1)c1ccccc1)C(=O)O (stereo not given),6.3% (inactive),0% (inactive),3.35% (inactive),5% (inactive),13.4% (inactive),3.5% (inactive)
c1ccc2c(c1)CN1Cc3ccccc3C2C1,6.6% (inactive),-12.3% (inactive),-13.5% (inactive),-13.7% (inactive),2.65% (inactive),-6.35% (inactive)
O=C(CC(=O)C(F)(F)F)c1ccco1,34% (inactive),-25.9% (inactive),-19.1% (inactive),-49.8% (inactive),-16.5% (inactive),-8.45% (inactive)
O=C(Cl)OCCOCCOC(=O)Cl,-4.35% (inactive),-6.1% (inactive),6.95% (inactive),-28.1% (inactive),-3.15% (inactive),-4.4% (inactive)
CC1(C(N)Cc2c[nH]c3ccccc23)OCCO1 (stereo not given),-7.7% (inactive),-0.1% (inactive),-28.6% (inactive),-6.55% (inactive),-0.25% (inactive),4.1% (inactive)
O/N=C1\CN2CCC1CC2,15.9% (inactive),13.2% (inactive),1.7% (inactive),15.4% (inactive),10.4% (inactive),20.3% (inactive)
N/N=C(\N)c1nn[nH]n1,-9.55% (inactive),-12.4% (inactive),-12.7% (inactive),-6.05% (inactive),12.9% (inactive),-11.9% (inactive)
N#CC(C#N)/C=C/[Se]c1ccccc1,14.2% (inactive),1.65% (inactive),2.1% (inactive),26.8% (inactive),0.35% (inactive),3.6% (inactive)
CCC(c1ccc(OC)cc1)C(N)c1ccc(OC)cc1 (stereo not given),-14.3% (inactive),1.05% (inactive),-11.9% (inactive),-10.5% (inactive),-4.35% (inactive),-0.3% (inactive)
C(#Cc1ccccc1)c1ccccc1.[C-]#[O+].[C-]#[O+].[C-]#[O+].[C-]#[O+].[C-]#[O+].[C-]#[O+].[Co].[Co],42.4% (inactive),28.1% (inactive),42.4% (inactive),-3.55% (inactive),5.2% (inactive),53.2% (inactive)
N#CC1CCCCC1,0.4% (inactive),-5.4% (inactive),-0.35% (inactive),-3.9% (inactive),4.65% (inactive),1.65% (inactive)

SMILES,growth inhibition [1],growth inhibition [2],growth inhibition [3],growth inhibition [4],growth inhibition [5],growth inhibition [6]
c1ccc2c(c1)cc1ccc3cccc4ccc2c1c34,-6.9% (inactive),-14.9% (inactive),7.15% (inactive),15.5% (inactive),14.4% (inactive),9.9% (inactive)
NC(N)=N/N=C/C(=N\N=C(N)N)C(O)C(O)C(O)C(O)CO (stereo not given),-10.3% (inactive) and 44.2% (inactive),-20.9% (inactive) and -3.55% (inactive),-16.1% (inactive) and 31.9% (inactive),-22.6% (inactive) and 15.1% (inactive),-3.8% (inactive) and 7.3% (inactive),-22.4% (inactive) and 15.9% (inactive)
CC(=O)[O-].[Ni].c1ccc(/C(=N\Nc2ccccn2)c2ccccn2)cc1,19.8% (inactive),3.15% (inactive),4.25% (inactive),-3.7% (inactive),-4.6% (inactive),18.6% (inactive)
N#CCCCl,-13.7% (inactive),-1.9% (inactive),13.6% (inactive),-23.4% (inactive),-1.65% (inactive),-19.8% (inactive)
c1ccc2c(c1)CCNC2,21.8% (inactive),13.2% (inactive),19% (inactive),5.15% (inactive),-0.55% (inactive),24.4% (inactive)
CP1(=S)CC[C@H]2C3=C(CC[C@@H]21)CC(=O)CC3 (stereo not given in full),14.4% (inactive),14.6% (inactive),11.3% (inactive),52.9% (inactive),2.9% (inactive),16.9% (inactive)
CCCNC(Cc1ccccc1)c1ccccc1 (stereo not given),-7.95% (inactive),-9.25% (inactive),3.4% (inactive),-10.1% (inactive),-0.7% (inactive),-1% (inactive)
C[N+](C)(C)CC1CCC(C[N+](C)(C)C)C1=NO (stereo not given),-16.3% (inactive),11.1% (inactive),4.2% (inactive),13.2% (inactive),9.75% (inactive),-15.5% (inactive)
COc1ccc2nc3ccccc3nc2c1 (tested in a mixture with another compound),30.2% (inactive),35.2% (inactive),27.2% (inactive),19.6% (inactive),24.1% (inactive),30.8% (inactive)
[Cl][Sn]([Cl])([c]1ccccc1)[c]1ccccc1,0.95% (inactive) and 97.1% (active),29.9% (inactive) and 96.2% (active),41.5% (inactive) and 95.1% (active),-35.4% (inactive) and 95.2% (active),48.4% (inactive) and 95.8% (active),51% (inactive) and 97.2% (active)
O=C(N1CCCC1)C1(c2cccc(Cl)c2)CCNCC1,-26.1% (inactive),-53% (inactive),-16.2% (inactive),0.25% (inactive),-28.1% (inactive),-20.7% (inactive)
COP(=O)(NC12CC3CC(CC(C3)C1)C2)OC,-4.75% (inactive),5.45% (inactive),-13.4% (inactive),15.7% (inactive),-1.1% (inactive),-16.7% (inactive)
C1CC2OC2CC1C1CO1 (stereo not given),-0.4% (inactive),-3% (inactive),4.7% (inactive),-8.4% (inactive),-17.1% (inactive),-17.9% (inactive)
C[C@H]1C(=O)O[C@@H]2CCN3CC=C(COC(=O)[C@](C)(O)[C@@]1(C)O)[C@H]23,-4.7% (inactive),-4.2% (inactive),11.9% (inactive),-2.85% (inactive),-9.6% (inactive),-44.1% (inactive)
CN1C(=O)CC(=O)N(C)P1(=O)Oc1ccccc1,-6% (inactive),3.25% (inactive),14% (inactive),-1.6% (inactive),-1.7% (inactive),4.15% (inactive)
S=P(NNc1ccccc1)(NNc1ccccc1)c1ccc(Cl)cc1,75.4% (active),-33.1% (inactive),81.9% (active),82.3% (active),34.6% (inactive),83.2% (active)
Cc1cc(Cl)ccc1OC(C)C(=O)O (stereo not given),-2.05% (inactive),-15.2% (inactive),0% (inactive),15.3% (inactive),-12.7% (inactive),-7.55% (inactive)
[Cl][Tl],-4.7% (inactive),5.2% (inactive),9.5% (inactive),-11.3% (inactive),-41% (inactive),-37.5% (inactive)
CCCCCCCCCCC[CH2][Hg][CH2]CCCCCCCCCCC,9.8% (inactive),-1.05% (inactive),4% (inactive),-4.65% (inactive),4.55% (inactive),-4.3% (inactive)
Cc1cc(NC2=NCCO2)c2c(c1C)CCCC2,-10.1% (inactive),-23.1% (inactive),-6.9% (inactive),22.3% (inactive),-7.85% (inactive),-5.35% (inactive)
